Data on 30 compounds can be found in PubChem BioAssay (NCATS).

Experiment [1] is described as follows: Cytotoxicity counterscreen for inhibitors of SARS-CoV-2 cell entry (AID 1645845). Note: nearly all actives have a fitted effect of over 50% in size. The settings on record: outcome: dose series up to 57.1 µM unless noted. The essentials: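 After a 15 min room-temperature ATPLite 1step step, luminescence reflected ATP remaining in HEK293-ACE2 cells exposed to compound for 1 h plus 48 h at 37 C, with percent activity set by cell and no-cell controls.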
In general terms: A counterscreen serves to expose hits that act by an unwanted route or on another target.

The nature of experiment [2]: Primary qHTS to identify inhibitors of SARS-CoV-2 cell entry (AID 1645846). Note: nearly all actives have a fitted effect of over 45% in size. The settings on record: SARS-CoV-2 pseudovirus cell entry assay, luminescence; activity change, negative = inhibition: at 57.1 µM (top of the series) unless noted. The procedure, abridged:
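Entry measured by luciferase signal 48 h after adding SARS-CoV-2-S pseudotyped MLV particles to HEK293-ACE2 cells preincubated 1 h with compounds. Normalisation: bald particles and spike particles.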

Each structure is given as a SMILES string. Inconclusive results are not listed. Calls of active or inactive are those of the source. Calls come from the whole dose curve. Square brackets hold non-standard residues; d marks the D form. Peptide text beside a SMILES is read from it. * marks the point of attachment. Benzoyl(4-tBu) = CC(C)(C)c1ccc(C(=O)*)cc1; Lys(Et2) = CCN(CC)CCCC[C@H](N)C(=O)O
Potency is the fitted concentration of half-maximal effect.

Turning to `O=C(Cc1cccc(OC(F)(F)F)c1)Nc1ccc(CCCCc2nnc(NC(=O)Cc3ccccn3)s2)nn1`, in experiment [1], the Potency entry was “inactive”.

As to `COc1ccc(Oc2cc(NCCC(F)(F)F)c3ncc(-c4ccc(C(=O)NC5CC5)c(C)c4)n3n2)c(F)c1F`, in experiment [1], the Potency entry was “inactive”. The activity change, negative = inhibition in experiment [2] is -12.1%.

`Cc1cc(O)c(-c2ccc([C@@H](C)CN)cc2)c2c1[nH]c(=O)c1sccc12`: the Potency entry in experiment [1] was “inactive”. Moreover, the activity change, negative = inhibition in experiment [2] was -4.37%.

For `C=CCNC1=C2C[C@@H](C)C[C@H](OC)[C@H](O)[C@@H](C)/C=C(\C)[C@H](OC(N)=O)[C@@H](OC)/C=C\C=C(/C)C(=O)NC(=CC1=O)C2=O`, the Potency in experiment [1] was 25.1 µM (active); in experiment [2] it was 14.1 µM (active).

In the case of `COc1ccc2c(c1)CC[C@@H]1[C@@H]2CC[C@]2(C)[C@@H](NCCCCCCN3C(=O)C=CC3=O)CC[C@@H]12`, the Potency entry in experiment [1] and in experiment [2] was “inactive” throughout.

Take `O=C(/C=C\n1cnc(-c2cc(C(F)(F)F)cc(C(F)(F)F)c2)n1)NNc1ccccn1`: the Potency in experiment [1] is 2.51 µM (active); in experiment [2], 3.16 µM (active).

On to `Cc1cc(O[C@@H](CCC(F)(F)F)c2ccc(C(=O)NCCC(=O)O)cc2)cc(C)c1-c1ccc(C(C)(C)C)cc1`, for which the Potency result in experiment [1] is “inactive”. Besides, in experiment [2], the activity change, negative = inhibition was -0.0119%.

For the compound `C=C1[C@H](OC(=O)/C=C(\C)CC)C[C@@H](C(C)C)[C@@H]2[C@H]([C@@H](C)OC(C)=O)C(=O)C[C@@H]12`, the Potency entry in experiment [1] was “inactive”. Also, the activity change, negative = inhibition in experiment [2] was -14.8%.

As to `C=C1CCC[C@]2(C)C=C3OC(=O)C(C)=C3C[C@@H]12`, in experiment [1], the Potency entry is “inactive”. In experiment [2], the activity change, negative = inhibition is -28.3%.

With `CCn1c(=O)c(-c2ccc(Cl)cc2Cl)cc2cnc(Nc3ccc(N4CCNCC4)c(F)c3)nc21`, the Potency entry in experiment [1] and in experiment [2] was “inactive” each time.

As to `C=C1/C(=C/C=C2\CCCC3(C)[C@@H]([C@H](C)/C=C/C=C/C(O)(CC)CC)CC[C@@H]23)C[C@@H](O)C[C@@H]1O` (some centres undefined), the Potency entry in experiment [1] and in experiment [2] was “inactive” throughout.

Take `CCS(=O)(=O)c1ccc2oc(-c3ccc4ccccc4c3)nc2c1`: the Potency entry in experiment [1] and in experiment [2] was “inactive” each time.

Regarding `O=C(CCCc1ccc2cccnc2n1)NCc1cc(-c2ccc(F)c(C(F)(F)F)c2)no1`, in experiment [1], the Potency entry was “inactive”. Besides, the activity change, negative = inhibition in experiment [2] was -12.5%.

Regarding `CC(=O)Nc1ccc(C(=O)Nc2ccccc2N)cc1`, the Potency in experiment [1] is 7.08 µM (active). For the same compound, the Potency result in experiment [2] was “inactive”.

Take `C[C@H](NC(=O)/C(C#N)=C/c1cccc(Br)n1)c1ccccc1`: the results for the Potency in experiment [1] and in experiment [2] were 28.2 µM (active) and 35.5 µM (active), respectively.

In the case of `COc1ccccc1C(=O)Nc1cc2c(cc1N1CCNC[C@H]1C)n(C)c(=O)n2C`, the Potency result in experiment [1] is “inactive”. The activity change, negative = inhibition in experiment [2] is -55.2%.

In the case of `COc1ccc(Cl)cc1-c1cc(=O)[nH]c(=S)n1CC(N)=O`, in experiment [1], the Potency result was “inactive”. Further, the activity change, negative = inhibition in experiment [2] was found to be 4.69%.

Regarding `COC[C@@H](c1ccc(C(F)(F)F)cc1)N1CCN(C2(C)CCN(C(=O)c3c(C)ncnc3C)CC2)C[C@@H]1C`, in experiment [1], the Potency result is “inactive”. The activity change, negative = inhibition in experiment [2] is -12.7%.

As for `CCN(CC)CCCC[C@H](NC(=O)[C@H](CC(C)C)NC(=O)[C@H](C)NC(=O)[C@H](Cc1ccccc1)NC(=O)c1ccc(C(C)(C)C)cc1)C(=O)N[C@@H](CO)C(=O)OC` ({Benzoyl(4-tBu)}-FAL[Lys(Et2)]S-OMe), the Potency entry in experiment [1] and in experiment [2] was “inactive” throughout.

Turning to `N[C@@H](CCC(=O)O)C(=O)N[C@@H](Cc1c[nH]c2ccccc12)C(=O)O` (H-Glu-Trp-OH), the Potency result in experiment [1] and in experiment [2] was “inactive” throughout.

As to `CCOC(=O)N[C@@H]1CC[C@@H]2[C@@H](C1)C[C@H]1C(=O)O[C@H](C)[C@H]1[C@H]2/C=C/c1ccc(-c2cccc(F)c2)cn1`, the Potency result in experiment [1] was “inactive”. Also, the Potency in experiment [2] was 28.2 µM (active).

`NC(CC1c2ccccc2Oc2ccccc21)(C(=O)O)C1CC1C(=O)O` (centres undefined): the Potency entry in experiment [1] is “inactive”. The activity change, negative = inhibition in experiment [2] stood at 4.33%.

Regarding `Cc1cc(Oc2ccc3nc(COc4ccc(CC5SC(=O)NC5=O)cc4)n(C)c3c2)cc(C)c1N` (centres undefined), the Potency entry in experiment [1] was “inactive”. In addition, in experiment [2], the activity change, negative = inhibition stood at 2.59%.

With `CC1(C)SCCN(S(=O)(=O)c2ccc(OCC#CCO)cc2)[C@H]1C(=O)NO`, the Potency result in experiment [1] is “inactive”. Besides, the activity change, negative = inhibition in experiment [2] is -8.73%.

As to `C[C@H]1O[C@H](O[C@H]2[C@H](O)[C@@H](O)[C@@H](O[C@H]3[C@H](O)[C@@H](O)C(O)O[C@@H]3CO)O[C@@H]2CO)[C@H](O)[C@@H](O)[C@@H]1N[C@H]1C=C(CO)[C@@H](O)[C@H](O)[C@H]1O` (some centres undefined), in experiment [1], the Potency entry is “inactive”. For the same compound, the activity change, negative = inhibition in experiment [2] is -16.5%.

As for `Cc1ccccc1-n1nc(-c2c(-c3ccc(F)cc3)nn3c2NC[C@@H](CO)C3)ccc1=O`, the Potency entry in experiment [1] was “inactive”. The activity change, negative = inhibition in experiment [2] is -24.3%.

As to `O=C(Nc1ccc2c(c1)CCN(Cc1ncn[nH]1)C2)c1ccccc1-c1ccc(C(F)(F)F)cc1`, the Potency result in experiment [1] was “inactive”. For the same compound, in experiment [2], the activity change, negative = inhibition was -32.8%.

For the compound `CC(C)NC(=O)C1CCC(n2c(NC(=O)c3ccc(F)cc3)nc3ccc(CN4CCC(C(C)(C)O)CC4)cc32)CC1` (centres undefined), the Potency result in experiment [1] was “inactive”. The activity change, negative = inhibition in experiment [2] was -10.3% [at 27.1 µM].

Turning to `COc1ccccc1C(=O)Nc1cc2c(cc1N1CCCC1)n(C)c(=O)n2C`, the Potency entry in experiment [1] was “inactive”. The activity change, negative = inhibition in experiment [2] is -27%.

Consider `COc1cc(C(=O)O)ccc1NC(=O)[C@@H]1N[C@@H](CC(C)(C)C)[C@](C#N)(c2ccc(Cl)cc2F)[C@H]1c1cccc(Cl)c1F`, for which the Potency entry in experiment [1] is “inactive”. Besides, in experiment [2], the activity change, negative = inhibition was 1.92%.
